Most compounds without a hit are left out; they make up all but 27% or so of the library.
CYP2C19 inhib = human CYP2C19 inhibition; actives 21% (n = 96,000); inhibition, % at 5 µM; CYP2C19 Supersomes, luciferin-H EGE luminescence, 30 min; P33261;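 active means CYP2C19 inhibition above a set limit at 5 µM in the primary screen, cut at about 50% in these data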;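 further: plate controls were negative control wells for no effect and 2.5 mM tranylcypromine positive control for full effect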
Cav3 T inh = blocks human Cav3.2 T-type calcium channel; actives 4% (n = 100,000); Cav3.2-expressing cells, Fluo-4 calcium fluorescence FDSS; stronger effect = lower value; AID 449739; B-score at 10 µM;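 active means single-dose well whose peak fluorescence ratio is a statistical outlier from its plate by either plate-standardised score or position-corrected B-score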
CYP2C19 act = cytochrome P450 2C19 (human) activation; activation factor at 5 µM; P33261; 96,000 tested, under 10 active; recombinant CYP2C19, luciferin-H EGE luminescence; stronger effect = higher value; 0 = fully inhibited enzyme, 1 = untreated enzyme;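 active means activation factor of at least 2 at 5 µM in the primary screen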;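 further: 0 = wells with 2.5 mM tranylcypromine and 1 = vehicle-only wells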
CYP2C9 inh = human CYP2C9 inhibition; P11712; CYP2C9 Supersomes, luciferin-H conversion, luminescence; inhibition, % at 5 µM; actives 20% (n = 96,000); AID 777;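 active means blocking of liver enzyme CYP2C9 beyond about 50% at 5 µM, limit read from the data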
CYP2C9 act = activators of human CYP2C9; P11712; recombinant CYP2C9, luciferin-H conversion, luminescence; stronger effect = higher value; factor 1 = untreated enzyme, 0 = blocked; activation factor at 5 µM; actives 1.4% (n = 96,000); AID 1024;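 active means activation factor of 2 or more for CYP2C9 at a 5 µM dose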;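 further: 0 = sulfaphenazole-blocked wells and 1 = vehicle-only wells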
* marks the source's active call; other numbers are inactive results; . = no result shown.

SMILES	CYP2C19 inhib	Cav3 T inh	CYP2C19 act	CYP2C9 inh	CYP2C9 act
COc1ccc(O)c(CN2CCN(C/C=C/c3ccccc3)CC2)c1	-5	-0.27	1	1	1
NC(=O)c1ccc(C(F)(F)F)n(Cc2cccc(Cl)c2)c1=O	56*	-2.8	0.4	25	0.7
CCOCN(C(=O)Cn1c(COC)nc2ccccc21)c1c(C)cccc1CC	28	-3.3*	0.7	35	0.7
CCOC(=O)c1cnc2ccc(OCC)cc2c1N1CCN(c2ccccc2OC)CC1	77*	-0.64	0.2	94*	0.1
Cc1cc(C)c2c(-n3cccc3)c(C(=O)NNS(=O)(=O)c3ccccc3)sc2n1	33	-1.5	0.7	96*	0
COc1cc2c(cc1OC)CN(C(=O)COc1ccc(C)c(C)c1)CC2	72*	-1.8	0.3	62*	0.4
COc1cc(=O)[nH]c(=O)n1CC(=O)c1ccccc1	.	-0.043	.	.	.
O=c1c(-c2ccc(F)cc2)coc2c3c(ccc12)OCCO3	12	0.23	0.9	4	1
Cc1cc(N2CCN(C3CCCC3)CC2)n2ncc(-c3ccccc3)c2n1	72*	.	0.3	76*	0.2
O=c1[nH]nc2n1CCCCC2	-2	1.3	1	-10	1.1
Cc1nc(C)c(NC(=O)N2CCc3ccccc32)cc1NC(=O)N1CCc2ccccc21	52*	.	0.5	77*	0.2
COc1ccccc1NC(=O)c1ccc(COc2ccccc2OC)o1	58*	0.21	0.4	-185	2.8*
c1ccc(-c2nnc(SCc3nc4ccccc4[nH]3)n2Cc2ccco2)nc1	51*	0.013	0.5	90*	0.1
CCOCCn1c(CN2CCN(c3cccc(Cl)c3)CC2)nc2c1c(=O)n(C)c(=O)n2C	50	-1.6	0.5	80*	0.2
C=C(C)CN(CC)C(=O)CSc1nc2ncc(Cl)cc2[nH]1	92*	-0.88	0.1	39	0.6
COc1ccc(CC(C)N2CCN(c3cccc(C(F)(F)F)c3)CC2)cc1OC (stereo unspecified)	23	-1.5	0.8	24	0.8
O=C(CCn1nc(-c2ccc(Cl)cc2)ccc1=O)N1CCN(c2ccccn2)CC1	32	.	0.7	36	0.6
O=C(Nc1ccccc1)c1ccc2nc(-c3ccco3)c(-c3ccco3)nc2c1	61*	0.13	0.4	67*	0.3
Cc1n[nH]c(C)c1S(=O)(=O)N1CCCC(C(=O)N2CCc3ccccc32)C1 (stereo unspecified)	62*	1.9	0.4	39	0.6
Cc1cc(N2CCOCC2)c2c(N)c(C)cc(C)c2n1	8	0.58	0.9	4	1
CSC1=NC2C(N1)N(C)C(=O)N2C (stereo unspecified)	-12	0.41	1.1	-18	1.2
c1ccc(Cc2nnc3sc(-c4ccncc4)nn23)cc1	96*	0.52	0	52*	0.5
CC(C)=C1C2CCC1C1C(=O)N(c3nc(-c4ccc(F)cc4)c(C)s3)C(=O)C21 (stereo unspecified)	24	-0.0092	0.8	-74	1.7
COc1ccc(CCNC(=O)C(C)OC(=O)c2ccco2)cc1OC (stereo unspecified)	34	-0.61	0.7	40	0.6
Cc1ccc(S(=O)(=O)N2CCC(C(=O)N[C@H](C(=O)NCC3CCCO3)C(C)C)CC2)cc1 (stereo partly specified)	5	-0.27	1	-1	1
SMILES	CYP2C19 inhib	Cav3 T inh	CYP2C19 act	CYP2C9 inh	CYP2C9 act
O=C(c1ccc2nc(N3CCOCC3)sc2c1)N1CCCC1	1	0.49	1	16	0.8
CSc1nc(-c2ccc(C)cc2)[nH]c1S(=O)(=O)c1ccccc1	46	-0.96	0.5	78*	0.2
COC(=O)c1ccccc1NC(=O)CSc1ccc(C)cc1	.	-1.9	.	.	.
COc1ccc(N=C2NC(=O)S/C2=C\c2ccc(N(C)C)cc2)cc1	15	-0.39	0.8	94*	0.1
Cc1cccc(CSc2nc3ccncc3n2CC(=O)Nc2cc(C)cc(C)c2)c1	.	-0.87	.	.	.
C/C(CC(=O)Nc1ccc(Cl)c(Cl)c1)=N\NC(N)=S	72*	-1.1	0.3	29	0.7
COc1ccc(OC)c(N=c2oc3c(OC)cccc3cc2C(=O)NCc2ccco2)c1	45	-1.2	0.6	50*	0.5
CC(NC(=O)CC(O)(C(F)(F)F)C(F)(F)F)c1ccccc1 (stereo unspecified)	78*	0.083	0.2	57*	0.4
O=C(NCCNc1ccc([N+](=O)[O-])cc1C(F)(F)F)c1ccccc1F	92*	-2.3	0.1	-6	1.1
C=CCN1CCN(c2ccncc2S(=O)(=O)N2CCOCC2)CC1	-3	1.2	1	0	1
CN1CCN(C(c2cccc(C(F)(F)F)c2)c2nnnn2Cc2ccccc2)CC1 (stereo unspecified)	52*	-0.08	0.5	43	0.6
Cc1noc(C)c1COc1cccc(C(=O)Oc2ccc3c(c2)OCO3)c1	67*	-3.1	0.3	88*	0.1
O=C(c1ccco1)n1c(=S)nc2ccccn21	72*	1.6	0.3	28	0.7
Cc1sc2ncnc(SCC(=O)NNC(=O)COc3cccc4ccccc34)c2c1C	-9	-2.8	1.1	-38	1.4
CCSc1nc2ccccc2n1C(=O)/C=C\c1ccc(OC)c(OC)c1	4	1.8	1	10	0.9
CCCCN1C2CCCC1CC(NC(=O)C1CCCCC1)C2 (stereo unspecified)	.	-0.049	.	.	.
O=C(CCc1ccccc1)N1CCN(c2ccc(Cl)cc2)CC1	50*	-5*	0.5	44	0.6
CCC1(CC)C(=O)C2=C3C1[C@H](C(=O)OC)CC(C(=O)OC)C[C@H]3n1c(=O)n(-c3ccccc3)c(=O)n1[C@H]2C (stereo partly specified)	.	0.84	.	.	.
CN=C(Nc1ccc(Cl)cc1)c1ccc(C(F)(F)F)cc1	80*	-1	0.2	25	0.7
Cc1ccc2nc(-c3ccncc3)cc(-c3ccccc3)c2c1	17	-3.1	0.8	36	0.6
CC(=O)N1CCc2cc(S(=O)(=O)NCCC(=O)Nc3cccc(C)c3C)ccc21	6	0.63	0.9	-8	1.1
COc1cccc(C2=NOC(C(=O)N3CCN(c4ccccc4)CC3)C2)c1OC (stereo unspecified)	.	-0.52	.	.	.
CCC(=O)Nc1cccc(-c2nc3ccccc3o2)c1	54*	0.79	0.5	22	0.8
CC(/C=C1\SC(=S)N(NC(=O)c2ccc(C)cc2)C1=O)=C\c1ccccc1	18	-2.3	0.8	61*	0.4
CC(=O)C[C@H]1c2ccccc2S(=O)(=O)N1c1ccccc1	.	0.73	.	.	.
Cc1cccc(C(=O)Oc2ccccc2-c2nnco2)c1	2	-1.7	1	-15	1.1
CCN(C(=O)c1cccc(F)c1)c1ccccc1C	83*	-0.37	0.2	61*	0.4
O=C(Cn1nnc(-c2ccncc2)n1)N1CCc2ccccc21	24	0.62	0.8	70*	0.3
COc1ccccc1OC(=O)c1ccc(S(=O)(=O)N(C)C)cc1	36	-0.25	0.6	52*	0.5
COc1cccc2cc(-c3nc(-c4cccs4)cs3)c(=O)oc12	43	1.2	0.6	83*	0.2

Source: PubChem BioAssay
